The text below walks through data of PubChem BioAssay.

Each structure is given as a SMILES string. Results filed as inconclusive are left out. Calls of active or inactive are those of the source.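 The calls were made as follows, unless noted: active = percent response above 42, roughly 3 SD of non-fluorescent test compounds; inactive = the rest.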

The nature of test [1]: yeast TOR pathway RPL19A-GFP modulators, primary screen, cell-based, S. cerevisiae, multiplex flow cytometry (AID 1862; in the data active = percent of DMSO control GFP below about 86%;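 also: lower values mimic rapamycin by blocking the RPL19A rise seen in DMSO cells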). The following applies: S. cerevisiae RPL19A-GFP strain, flow cytometry fluorescence, 3 h; at 10 µM; stronger effect = lower value. (In general: Flow cytometry measures light scatter and fluorescence of single cells or particles in a stream.)
Test [2] can be described thus: modulators of CIT2-GFP expression in yeast, primary screen, S. cerevisiae, GFP fusion, multiplex flow cytometry (AID 1870;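 active = percent response above a set limit, the screen-wide mean plus 3 SD, cut at about 130% in these data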;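 also: barcoded CIT2-GFP strain pooled with four other GFP strains with rapamycin as positive control; median GFP fluorescence per well over plate mean of DMSO wells so 100% = DMSO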). The following applies: 3 h, at 10 µM, stronger effect = higher value.
Test [3] is described as follows: modulators of LAP4-GFP expression in yeast, primary screen, S. cerevisiae, multiplex flow cytometry (AID 1873;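 active = GFP signal, as percent of the solvent control, above the screen mean plus 3 SD, about 149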). The following applies: 3 h, at 10 µM, stronger effect = higher value.
The nature of test [4]: modulators of AGP1-GFP expression in yeast TOR pathway, primary screen, cell-based, multiplex flow cytometry, S. cerevisiae (AID 1887;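 active = GFP signal above the screen-wide mean plus 3 SD, that is over about 124.5% of the solvent control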;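 also: AGP1-GFP fusion strain of S. cerevisiae within a five-strain barcoded multiplex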). The settings on record: 3 h, at 10 µM, stronger effect = higher value.
Test [5] can be described thus: inhibitors of CD8+ T cell-vesicle binding, pilot screen, LFA-1/ICAM-1 modulator project, MLPCN validation set, flow cytometry (AID 2523;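 active = response below a set limit, under 55% cells CD8-positive and vesicle-bound, and CD8 cells' 90th-percentile brightness under 279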;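 as to vesicle binding response: mean PE anti-B7-1 fluorescence of CD8+ cells relative to row control; 100% = QL9-loaded vesicles with DMSO vehicle in the same plate row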). The settings on record: 2C mouse CD8+ T cells, at 7 µM, stronger effect = lower value; double positive events: measured here: CD8+/vesicle+ event percentage.
The target in test [6] is Integrin beta-1 (Homo sapiens) + Integrin alpha-4 (Homo sapiens) (UniProt P13612+P05556). Nature of the test: inhibition of HUTS-21 binding to VLA-4, pilot screen, VLA-4 allosteric modulator project, U937 cells, HUTS-21 mAb, flow cytometry, validation set (AID 2674;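 active = inhibition above 50%, about 3 SD of the validation set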;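 also: antibody binding induced by the VLA-4 ligand LDV present at three times its Kd; 0% = LDV ligand with antibody and no compound and 100% = antibody without LDV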). The settings on record: HUTS-21 LIBS mAb binding, at 6.7 µM, stronger effect = higher value, binding induced by LDV ligand.
Chain of Integrin beta-1 (Homo sapiens) + Integrin alpha-4 (Homo sapiens) (P05556 whole entry, looked up): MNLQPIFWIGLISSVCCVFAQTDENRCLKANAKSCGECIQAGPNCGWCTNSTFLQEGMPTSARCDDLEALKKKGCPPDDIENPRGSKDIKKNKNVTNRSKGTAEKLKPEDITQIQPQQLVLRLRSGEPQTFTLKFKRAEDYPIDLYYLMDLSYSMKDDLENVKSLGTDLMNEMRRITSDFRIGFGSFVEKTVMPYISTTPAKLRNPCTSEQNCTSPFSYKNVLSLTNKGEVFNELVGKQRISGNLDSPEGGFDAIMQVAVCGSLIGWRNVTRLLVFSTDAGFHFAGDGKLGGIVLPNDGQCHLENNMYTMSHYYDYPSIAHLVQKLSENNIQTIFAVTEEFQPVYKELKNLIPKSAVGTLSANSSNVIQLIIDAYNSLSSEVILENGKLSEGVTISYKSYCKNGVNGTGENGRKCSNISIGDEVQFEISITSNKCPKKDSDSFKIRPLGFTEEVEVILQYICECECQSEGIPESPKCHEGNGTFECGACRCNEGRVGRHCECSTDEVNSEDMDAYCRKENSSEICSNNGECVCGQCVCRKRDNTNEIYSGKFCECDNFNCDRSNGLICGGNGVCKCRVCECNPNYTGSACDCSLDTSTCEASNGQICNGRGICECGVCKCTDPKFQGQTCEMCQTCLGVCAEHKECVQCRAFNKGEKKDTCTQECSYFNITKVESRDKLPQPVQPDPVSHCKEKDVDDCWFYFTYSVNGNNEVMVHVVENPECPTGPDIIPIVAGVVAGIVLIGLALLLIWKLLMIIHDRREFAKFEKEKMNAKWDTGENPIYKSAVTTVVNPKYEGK
Chain of Integrin beta-1 (Homo sapiens) + Integrin alpha-4 (Homo sapiens) (P13612 whole entry, looked up): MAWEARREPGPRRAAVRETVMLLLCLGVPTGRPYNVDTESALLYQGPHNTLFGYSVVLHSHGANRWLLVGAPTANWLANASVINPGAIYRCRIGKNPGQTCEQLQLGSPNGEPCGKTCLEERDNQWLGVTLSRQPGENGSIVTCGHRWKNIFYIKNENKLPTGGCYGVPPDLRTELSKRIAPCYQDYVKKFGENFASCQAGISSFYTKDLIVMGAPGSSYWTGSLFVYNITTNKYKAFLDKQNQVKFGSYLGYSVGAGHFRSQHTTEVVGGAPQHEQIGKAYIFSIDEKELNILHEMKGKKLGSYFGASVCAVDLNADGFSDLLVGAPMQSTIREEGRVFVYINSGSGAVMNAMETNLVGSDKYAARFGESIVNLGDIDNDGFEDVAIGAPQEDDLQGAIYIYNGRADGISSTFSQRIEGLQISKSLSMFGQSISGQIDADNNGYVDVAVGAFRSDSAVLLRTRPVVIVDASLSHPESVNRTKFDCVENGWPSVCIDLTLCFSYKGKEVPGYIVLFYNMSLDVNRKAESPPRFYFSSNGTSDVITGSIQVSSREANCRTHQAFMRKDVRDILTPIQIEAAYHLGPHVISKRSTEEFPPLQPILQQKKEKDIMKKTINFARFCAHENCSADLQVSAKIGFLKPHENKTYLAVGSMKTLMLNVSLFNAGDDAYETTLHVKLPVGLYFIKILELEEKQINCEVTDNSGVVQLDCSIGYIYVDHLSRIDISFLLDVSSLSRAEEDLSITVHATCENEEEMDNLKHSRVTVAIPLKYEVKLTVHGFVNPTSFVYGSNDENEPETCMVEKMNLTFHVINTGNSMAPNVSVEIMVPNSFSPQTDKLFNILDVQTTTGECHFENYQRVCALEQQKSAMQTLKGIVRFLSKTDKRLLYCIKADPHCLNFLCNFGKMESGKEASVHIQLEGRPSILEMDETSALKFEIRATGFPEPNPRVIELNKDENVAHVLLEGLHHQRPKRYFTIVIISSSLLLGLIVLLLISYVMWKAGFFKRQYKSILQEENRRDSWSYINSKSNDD

Test [7] can be described thus: superoxide lowering in aged yeast cells, pilot screen, validation compound set (AID 2706;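 active = superoxide response below 65% of plate, a cut near 3 SD across the whole screen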;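 also: yeast exposed to compound for one week at 30 degrees C before staining; 100% = mean of all compound wells on the same plate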). The following applies: S. cerevisiae aging, superoxide DHE fluorescence; at 10 µM, stronger effect = lower value.
For test [8], the target named is Beta-adrenergic receptor kinase 1 (Homo sapiens) (UniProt P25098). Nature of the test: GRK2 binders displacing RNA aptamer, biochemical, validation, human GRK2, bead flow cytometry (AID 488806;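 active = aptamer binding inhibition above 30%, about 3 SD of noise from non-fluorescent compounds; inactive = inhibition at or below 30%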). The following applies: bead-bound GRK2, FAM-aptamer displacement, at 10 µM, stronger effect = higher value.
Chain of Beta-adrenergic receptor kinase 1 (Homo sapiens) (P25098 whole entry, looked up): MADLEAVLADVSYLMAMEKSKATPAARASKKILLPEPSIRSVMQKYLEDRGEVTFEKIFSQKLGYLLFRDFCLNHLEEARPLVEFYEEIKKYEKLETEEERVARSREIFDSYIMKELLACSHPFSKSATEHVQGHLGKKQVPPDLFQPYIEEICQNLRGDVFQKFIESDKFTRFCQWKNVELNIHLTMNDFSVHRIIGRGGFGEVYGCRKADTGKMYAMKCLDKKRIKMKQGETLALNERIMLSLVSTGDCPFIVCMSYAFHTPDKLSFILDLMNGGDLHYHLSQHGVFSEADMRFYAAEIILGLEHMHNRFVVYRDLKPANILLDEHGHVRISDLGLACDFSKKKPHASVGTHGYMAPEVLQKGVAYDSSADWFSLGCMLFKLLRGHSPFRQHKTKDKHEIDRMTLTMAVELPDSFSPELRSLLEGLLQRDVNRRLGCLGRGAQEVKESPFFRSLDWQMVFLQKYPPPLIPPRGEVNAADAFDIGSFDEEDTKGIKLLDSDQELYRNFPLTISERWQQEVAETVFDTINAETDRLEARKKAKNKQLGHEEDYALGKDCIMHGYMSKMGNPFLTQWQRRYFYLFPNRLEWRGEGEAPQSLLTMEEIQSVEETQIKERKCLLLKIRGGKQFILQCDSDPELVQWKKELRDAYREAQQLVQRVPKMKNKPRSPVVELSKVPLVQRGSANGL
Test [9] has as its target Beta-2 adrenergic receptor (Homo sapiens) (UniProt P07550). Nature of the test: beta2AR agonists driving receptor internalization, pilot screen, cell-based, FAP fluorogen, flow cytometry, validation set (AID 504459).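 Also: agonist-driven loss of surface beta2AR via internalization measured by FAP dye flow cytometry.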 The settings on record: Am2.2-beta2AR cells, FAP surface receptor flow cytometry; at 10 µM; stronger effect = higher value.
Test [10] addresses AP-2 complex subunit beta (Homo sapiens) (UniProt P63010). Nature of the test: inhibitors of arrestin peptide binding to AP2, pilot screen, biochemical, validation set, GST-AP2 beads, flow cytometry (AID 504541;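 active = inhibition above 54%, about 3 SD of non-fluorescent compounds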;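 also: AP2 carries R879A mutation and is captured from E. coli lysate; bead-bound FITC arrestin peptide fluorescence measuring arrestin peptide binding to AP2; 0% = DMSO wells and 100% = excess unlabeled arrestin peptide control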). The following applies: FITC arrestin peptide, at 10 µM, stronger effect = higher value, AP2 beta2 appendage fragment, R879A mutant.
Test [11] in a line: yeast V-ATPase proton transport modulators, S. cerevisiae, pHLuorin, HTS validation (AID 504600; in the data active = response above about 15%;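 also: plate controls were DMSO for no effect and reference compound for full effect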). The settings on record: S. cerevisiae pHLuorin cytosolic pH, at 10 µM, stronger effect = higher value.
For test [12], the system named is anti-desmoglein-3 scFv antibody binding to human DSG3. Nature of the test: inhibitors of anti-DSG3 scFv binding to DSG3, pilot screen, biochemical, validation compound set, bead-based, flow cytometry (AID 588368;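 active = binding below the plate cutoff, the plate median minus 3 SD, with a reading above zero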;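 also: signal is the median channel fluorescence of bead-bound GFP antibody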). The settings on record: Protein G beads, DSG3-Fc, scFv-GFP binding, at 10 µM, stronger effect = lower value.
A short description of test [13]: inhibitors of fungal efflux pumps CDR1, CDR2, MDR1, pilot screen, validation compound set, multiplex, phenotypic (AID 588506;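 active = efflux inhibition above 0.42, the validation set average plus 4 SD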;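 also: Nile Red retained in cells so higher fluorescence means more efflux inhibition; 0 = negative control wells and 1 = enniatin B 25 µM full block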). The following applies: S. cerevisiae pump-expressing triplex, Nile Red efflux flow cytometry; at 10 µM; stronger effect = higher value; the pumps come from Candida albicans.
Test [14] addresses ATP-binding cassette sub-family B member 6 (Homo sapiens) (UniProt Q9NP58). Nature of the test: ABCB6 transporter inhibitors, pilot screen, K562-ABCB6 cells, flow cytometry, validation set (AID 588550;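 active = inhibition above the screen-wide mean plus 3 SD, about 51%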;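 also: 0% = DMSO wells and 100% = benzethonium chloride 70 µM positive control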). The settings on record: K562-ABCB6 porphyrin accumulation, 1 h, at 10 µM, stronger effect = higher value.
Test [15] is described as follows: promoters of myeloid differentiation in arrested cells, primary screen, cell-based, GFP/MAC1 double positive, flow cytometry, validation set (AID 588685;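 active = differentiation response of at least 50%, scaled between solvent and reference control, from cells with both markers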;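 also: compound exposure lasts four days before antibody staining and flow analysis; 0% = DMSO wells and 100% = 5 µM fulvestrant positive control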). The settings on record: ER-HoxA9 marrow cells, stronger effect = higher value, normalized: vehicle 0, fulvestrant 100.
Test [16] in a line: modulators of MEP2-GFP levels in yeast, primary screen, S. cerevisiae, multiplex flow cytometry (AID 1867;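 active = GFP response, as percent of the DMSO control, above the screen-wide mean plus 3 SD, about 139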;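 also: median GFP channel fluorescence of barcode-gated MEP2-GFP cells measured by flow cytometry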). The following applies: S. cerevisiae MEP2-GFP strain, 3 h, at 10 µM, stronger effect = higher value, 100% means same as DMSO wells.

Usually inhibition stands for the change of the read-out against control, counted positive when it falls.

Chain of AP-2 complex subunit beta (Homo sapiens) (P63010 whole entry, looked up, the tested form may be a part, one chain of several): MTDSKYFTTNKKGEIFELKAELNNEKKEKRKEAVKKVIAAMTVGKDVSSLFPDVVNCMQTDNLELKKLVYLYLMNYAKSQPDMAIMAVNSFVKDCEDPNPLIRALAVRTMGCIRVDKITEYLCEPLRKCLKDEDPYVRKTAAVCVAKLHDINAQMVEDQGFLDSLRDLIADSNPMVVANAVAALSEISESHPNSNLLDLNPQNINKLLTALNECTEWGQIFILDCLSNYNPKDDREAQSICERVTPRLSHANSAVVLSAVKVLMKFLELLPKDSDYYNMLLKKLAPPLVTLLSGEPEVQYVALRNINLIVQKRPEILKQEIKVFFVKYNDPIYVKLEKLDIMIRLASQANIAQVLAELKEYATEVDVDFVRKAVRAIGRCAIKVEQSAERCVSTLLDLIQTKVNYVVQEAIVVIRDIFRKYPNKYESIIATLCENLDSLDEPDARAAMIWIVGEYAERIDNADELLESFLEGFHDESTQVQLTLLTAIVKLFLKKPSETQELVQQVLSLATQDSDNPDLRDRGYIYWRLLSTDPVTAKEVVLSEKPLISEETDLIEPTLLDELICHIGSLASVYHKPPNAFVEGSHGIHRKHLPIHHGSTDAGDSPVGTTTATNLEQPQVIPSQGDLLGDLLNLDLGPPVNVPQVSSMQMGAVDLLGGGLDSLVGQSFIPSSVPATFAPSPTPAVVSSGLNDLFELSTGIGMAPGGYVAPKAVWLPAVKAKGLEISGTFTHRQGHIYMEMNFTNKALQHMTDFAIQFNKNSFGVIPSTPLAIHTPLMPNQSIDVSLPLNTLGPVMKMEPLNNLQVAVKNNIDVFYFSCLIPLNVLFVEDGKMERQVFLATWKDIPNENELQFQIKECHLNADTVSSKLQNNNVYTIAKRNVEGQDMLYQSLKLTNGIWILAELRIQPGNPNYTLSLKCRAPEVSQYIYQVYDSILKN
Chain of Beta-2 adrenergic receptor (Homo sapiens) (P07550 whole entry, looked up): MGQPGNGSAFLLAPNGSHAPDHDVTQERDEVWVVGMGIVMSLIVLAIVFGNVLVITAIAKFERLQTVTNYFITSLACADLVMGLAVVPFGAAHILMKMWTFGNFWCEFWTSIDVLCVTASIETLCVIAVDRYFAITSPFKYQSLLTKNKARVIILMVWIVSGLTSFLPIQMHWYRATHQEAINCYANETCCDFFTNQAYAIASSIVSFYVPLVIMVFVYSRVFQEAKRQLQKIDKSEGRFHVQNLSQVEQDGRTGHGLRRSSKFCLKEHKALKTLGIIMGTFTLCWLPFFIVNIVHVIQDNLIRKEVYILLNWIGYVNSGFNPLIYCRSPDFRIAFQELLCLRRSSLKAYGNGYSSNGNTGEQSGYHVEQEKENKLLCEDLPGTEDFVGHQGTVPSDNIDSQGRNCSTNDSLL
Chain of ATP-binding cassette sub-family B member 6 (Homo sapiens) (Q9NP58 whole entry, looked up): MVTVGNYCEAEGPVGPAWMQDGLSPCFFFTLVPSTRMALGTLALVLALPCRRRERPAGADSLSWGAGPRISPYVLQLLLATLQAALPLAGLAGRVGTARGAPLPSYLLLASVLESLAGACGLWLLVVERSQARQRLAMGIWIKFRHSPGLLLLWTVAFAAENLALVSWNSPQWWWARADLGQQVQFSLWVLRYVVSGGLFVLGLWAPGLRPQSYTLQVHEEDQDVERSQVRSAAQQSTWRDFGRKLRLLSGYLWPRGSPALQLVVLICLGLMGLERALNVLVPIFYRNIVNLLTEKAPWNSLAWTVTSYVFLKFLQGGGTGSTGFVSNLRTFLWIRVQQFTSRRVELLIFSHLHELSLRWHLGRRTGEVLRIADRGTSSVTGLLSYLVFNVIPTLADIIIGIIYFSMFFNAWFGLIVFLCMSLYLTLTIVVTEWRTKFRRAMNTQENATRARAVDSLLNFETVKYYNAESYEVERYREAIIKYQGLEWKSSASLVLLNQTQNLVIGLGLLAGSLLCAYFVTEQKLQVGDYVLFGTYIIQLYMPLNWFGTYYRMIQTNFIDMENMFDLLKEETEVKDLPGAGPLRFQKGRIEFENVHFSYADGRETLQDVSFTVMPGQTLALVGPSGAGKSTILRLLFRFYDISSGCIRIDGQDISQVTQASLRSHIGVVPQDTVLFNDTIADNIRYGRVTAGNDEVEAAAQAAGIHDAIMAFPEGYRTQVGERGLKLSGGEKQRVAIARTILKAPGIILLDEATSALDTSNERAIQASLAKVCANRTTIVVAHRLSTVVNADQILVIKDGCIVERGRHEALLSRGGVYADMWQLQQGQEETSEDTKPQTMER

Turning to `c1ccc2c(c1)CCCC2C1=NCCN1` (centres undefined), the percent of DMSO control GFP in test [1] was 98.2% (inactive). For the same compound, in test [2], the percent response of DMSO control was 102% (inactive). In addition, the GFP response vs DMSO in test [3] is 108% (inactive). In addition, in [4], the GFP response, % of DMSO was 110% (inactive). The double positive events in [5] came out at 69.5%. For the same compound, the vesicle binding response in test [5] is 263% (inactive). For the same compound, the inhibition is -15.6% (inactive) in test [6], -7.04% (inactive) in test [10] and 19% (inactive) in [14]. For the same compound, the superoxide response (% of plate) in test [7] was 82.6% (inactive). For the same compound, in [8], the aptamer binding inhibition was -1% (inactive). In addition, the response in test [9] is -24.5% (inactive); in test [11] it was 1.56% (inactive). Also, in test [12], the binding (% of control) is 101% (inactive). Moreover, the efflux inhibition (fraction of control) in test [13] was -0.04 (inactive). Also, the differentiation response in test [15] is 8.8% (inactive).

With `COC(=O)c1ccc(CC(=O)c2ccc(O)cc2O)o1`, the percent of DMSO control GFP in test [1] was 93.5% (inactive). Besides, the figures for the GFP response vs DMSO in test [16] and in test [3] were 119% (inactive) and 79.8% (inactive), respectively. Besides, in test [2], the percent response of DMSO control was 91.3% (inactive). In addition, the double positive events in [5] was 72.3%. Also, the vesicle binding response in [5] was 248% (inactive). The figures for the inhibition in test [6], in [10] and in test [14] were -32.3% (inactive), 5.21% (inactive) and -45% (inactive), respectively. For the same compound, in test [7], the superoxide response (% of plate) was 93.2% (inactive). Also, the aptamer binding inhibition in [8] is 4% (inactive). In addition, the response was 7.39% (inactive) in test [9] and 18.1% (active) in test [11]. For the same compound, the binding (% of control) in [12] was 109% (inactive). Besides, the efflux inhibition (fraction of control) in test [13] is -0.24 (inactive). In addition, the differentiation response in test [15] was 4.91% (inactive).

Turning to `CC(=O)OCC1OC(n2ccc(=O)[nH]c2=O)C(O)C1O` (centres undefined), the percent of DMSO control GFP in test [1] was 100% (inactive). The percent response of DMSO control in [2] was 122% (inactive). For the same compound, in test [3], the GFP response vs DMSO is 102% (inactive). Also, the GFP response, % of DMSO in test [4] is 101% (inactive). The double positive events in test [5] turned out to be 60.2%. For the same compound, in test [5], the vesicle binding response is 42.8% (inactive). The inhibition in [6] was -12.9% (inactive); in test [10] it was -6.88% (inactive); in [14], 9% (inactive). In addition, in [7], the superoxide response (% of plate) is 97.6% (inactive). In test [8], the aptamer binding inhibition is 1% (inactive). Besides, the response in test [9] was -2% (inactive); in [11] it was -3.65% (inactive). The binding (% of control) in test [12] is 97.7% (inactive). Moreover, the efflux inhibition (fraction of control) in test [13] was -0.26 (inactive). The differentiation response in test [15] is -1.71% (inactive).

Turning to `OCCN(CCO)c1ccc2ccccc2c1`, the percent of DMSO control GFP in test [1] was 96.5% (inactive). The percent response of DMSO control in test [2] was 99.6% (inactive). The GFP response vs DMSO in test [3] was 96.5% (inactive). In [4], the GFP response, % of DMSO was 98.9% (inactive). Moreover, the double positive events in [5] came out at 66.7%. Further, the vesicle binding response in test [5] is 267% (inactive). The inhibition in test [6] is 0.94% (inactive); in test [10], -3.97% (inactive); in [14] it was 10% (inactive). Besides, in test [7], the superoxide response (% of plate) is 98.1% (inactive). The aptamer binding inhibition in test [8] was 2% (inactive). For the same compound, the response in test [9] was -2.38% (inactive); in [11], 4.81% (inactive). Further, the binding (% of control) in test [12] is 103% (inactive). Besides, the efflux inhibition (fraction of control) in [13] is -0.21 (inactive). Moreover, the differentiation response in test [15] was 5.6% (inactive).

`CCCCC[C@H](O)/C=C/[C@@H]1[C@@H](C/C=C\CCCC(=O)OC)[C@@H](O)C[C@H]1O`: the percent of DMSO control GFP in test [1] is 97.4% (inactive). Further, the GFP response vs DMSO in test [16] is 127% (inactive). Moreover, the percent response of DMSO control in test [2] is 99.2% (inactive). Besides, in test [5], the double positive events was 59.2%. Besides, in [5], the vesicle binding response was 157% (inactive). Moreover, the inhibition in [6] was -30.4% (inactive); in [10], -11.2% (inactive); in test [14], 13% (inactive). The superoxide response (% of plate) in test [7] was 171% (inactive). Also, the aptamer binding inhibition in test [8] is 12% (inactive). Moreover, the response in test [9] was 4.64% (inactive); in test [11] it was -0.57% (inactive). In addition, the binding (% of control) in test [12] is 116% (inactive). For the same compound, the efflux inhibition (fraction of control) in test [13] is 0.05 (inactive). The differentiation response in test [15] is 2.46% (inactive).
